Reference: PubChem BioAssay AID493194 (Broad Institute, 2011)
Results with a measured potency or affinity are listed apart. Results filed as inconclusive are left out. The source made the active and inactive calls.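 Rule for the calls: active = a valid curve of falling signal whose half-effect concentration is at most ten times the top tested dose; inconclusive = flat curve at 30 to 70% inhibition, or poor fit; inactive = signal rise, flat within 30%, or potency beyond limit.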

Molecular target: Scavenger receptor class B member 1 (Mus musculus) (UniProt Q61009)
Assay: mouse SR-BI DiI-HDL uptake blockers – ldlA[mSR-BI] cells, fluorescence, cherry pick, dose response (AID 493194);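 note: CHO cells lacking LDL receptor and overexpressing mouse SR-BI; cellular uptake of fluorescently labeled HDL measured as cell fluorescence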
Conditions: CHO ldlA[mSR-BI] DiI-HDL uptake fluorescence, 3 h; series mostly up to 35 µM

Chain of Scavenger receptor class B member 1 (Mus musculus) (Q61009 whole entry, looked up): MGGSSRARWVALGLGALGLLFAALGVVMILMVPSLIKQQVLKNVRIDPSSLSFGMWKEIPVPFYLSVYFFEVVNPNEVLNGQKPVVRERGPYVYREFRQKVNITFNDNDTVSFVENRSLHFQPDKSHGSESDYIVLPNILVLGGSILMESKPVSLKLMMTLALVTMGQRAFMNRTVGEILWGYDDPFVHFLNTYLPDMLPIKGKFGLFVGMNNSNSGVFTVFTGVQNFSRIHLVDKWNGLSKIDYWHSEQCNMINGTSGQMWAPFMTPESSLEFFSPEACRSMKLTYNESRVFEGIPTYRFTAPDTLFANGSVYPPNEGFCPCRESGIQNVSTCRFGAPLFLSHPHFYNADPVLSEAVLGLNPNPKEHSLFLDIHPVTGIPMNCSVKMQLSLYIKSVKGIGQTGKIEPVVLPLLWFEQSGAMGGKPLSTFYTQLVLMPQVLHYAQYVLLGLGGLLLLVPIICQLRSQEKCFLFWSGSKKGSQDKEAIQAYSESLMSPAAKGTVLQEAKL

| Compound | outcome |
| --- | --- |
| COc1ccc2c(c1)OC[C@H]1[C@H]2N2C(=O)c3cc(Cl)ccc3NC(=O)[C@@]2(C)[C@H]1c1ccccc1 | inactive |
| COc1ccc(-c2nc(-c3ccc(O)cc3O)cs2)cc1OC | inactive |
| O=C(C1=COCCO1)N(Cc1nnc(-c2ccccc2Cl)o1)C1CC1 | inactive |
| Cc1cccc(Nc2ccccc2C(=O)OCC(=O)N(C)C2CCS(=O)(=O)C2)c1C (stereo not drawn) | inactive |
| Cc1cc(C)cc(N(CCC#N)C(=O)COC(=O)CCc2c[nH]c3ccccc23)c1 | inactive |
| O=C(CN1CCOCC1)Nc1nc(-c2ccc3c(c2)CCN3S(=O)(=O)c2ccccc2)cs1 | inactive |
| O=C(NCCn1cc(SCc2ccccc2)c2ccccc21)c1c(F)cccc1F | inactive |
| COc1ccc2c(c1)-c1c(sn(-c3ccc(OC)c(OC)c3)c1=S)C(C)(C)N2 | inactive |
| Cc1c(Cl)cccc1S(=O)(=O)N1CCC(C(=O)NNC(=O)C2CC2)CC1 | inactive |
| CNc1nc(-c2ccc3c(c2)CCN3C(=O)c2ccc(F)cc2)cs1 | inactive |
| COc1ccc(C2/C=C\CN(S(=O)(=O)c3ccc4ccccc4c3)CC(=O)N2Cc2ccc(F)cc2)cc1 (stereo not drawn) | inactive |
| O=C(O)CC(C(=O)Nc1cccc(C(F)(F)F)c1)C1CCCO1 (stereo not drawn) | inactive |
| COc1ccc(N2C(=O)C3C(C2=O)C3(c2ccccc2)c2ccccc2)cc1 (stereo not drawn) | inactive |
| O=C1[C@@H]2Cc3c([nH]c4ccccc34)C(c3cccc([N+](=O)[O-])c3)N2C(=O)CN1CCCO (stereo partly drawn) | inactive |
| Cc1c(C(=O)Nc2ccc(Cl)cc2)c2ccccn2c1CCc1ccncc1 | inactive |
| Cc1ccc(F)cc1NC(=O)C1C2CCC(O2)C1C(=O)O (stereo not drawn) | inactive |
| COc1cc(/C=C/C(=O)Nc2cccc(S(=O)(=O)NC3=NCCCCC3)c2)ccc1OCC#N | inactive |
| COc1ccc(CCN2CC(C(=O)NCc3cc(C(C)C)no3)CCC2=O)cc1 (stereo not drawn) | inactive |
| COc1ccc(C(=O)CSc2nnc(CNC(=O)c3ccc(S(=O)(=O)N(C)C)cc3)o2)cc1 | inactive |

| Compound | outcome |
| --- | --- |
| O=C(NCN1C(=O)C2C3C=CC(C3)C2C1=O)OC1CCCCC1 (stereo not drawn) | inactive |
| CCOC(=O)C1CCN(C(=O)Cn2nc(C)n3nc(-c4ccc(OC)cc4)cc3c2=O)CC1 | inactive |
| Cc1cccc(NC(=O)C2(C)CC3c4ccccc4C2c2ccccc23)c1C (stereo not drawn) | inactive |
| COc1ccccc1CNC(=O)C1CCN(C(=O)c2sccc2-n2cccc2)CC1 | inactive |
| O=C(NC1CCCC1)C(c1c[nH]c2ccccc12)N(C(=O)Cn1nnc(-c2ccc(Cl)cc2)n1)c1ccccc1 (stereo not drawn) | inactive |
| COc1ccc(CCNC(=O)c2ccc3c(c2)N(Cc2ccc(C)cc2)CCS3)cc1OC | inactive |
| COc1ccc(C2c3sc(=O)[nH]c3SC3C4CCC(C4)C23)cc1OC (stereo not drawn) | inactive |
| COc1ccc(NC(=O)c2ccc3c(c2)CCN3S(=O)(=O)c2ccccc2)cc1 | inactive |
| COc1cccc(-c2csc(N3CCN(C(=S)Nc4cccc(Cl)c4)CC3)n2)c1 | inactive |
| CCC(C)c1ccccc1N1CC(C(=O)N2CCN(S(=O)(=O)c3ccccc3Br)CC2)CC1=O (stereo not drawn) | inactive |
| COc1cc(OC)cc(C(=O)N[C@H](C(=O)OCC(=O)c2ccc3c(c2)NC(=O)CO3)C(C)C)c1 | inactive |
| Cc1ccc(S(=O)(=O)N2CCC(C(=O)NNC(=O)c3cccnc3)CC2)cc1 | inactive |
| N#Cc1ccc(C(=O)N2CCC3CC2c2cc(-c4ccccc4)ccc23)cc1 (stereo not drawn) | inactive |
| CC(=O)c1ccc(-c2ccc(C(=O)Nc3nc(C)c(C(C)=O)s3)o2)cc1 | inactive |
| Cc1c(C(=O)N2CC3(CC(c4cccc(NC(=O)CC(c5ccccc5)c5ccccc5)c4)=NO3)C[C@@H]2C(N)=O)cc([N+](=O)[O-])cc1[N+](=O)[O-] (stereo partly drawn) | inactive |
| CC(C)(C)N(Cc1ccccc1)C(=O)COC(=O)CN1C(=O)NC2(CCCC2)C1=O | inactive |
| CSc1nccc(-c2sc(SC)c(C#N)c2-c2ccccc2)n1 | inactive |
| CCCOc1ccc(C(=O)Nc2ccc(S(=O)(=O)N3C[C@@H]4C[C@@H](C3)c3cccc(=O)n3C4)cc2)cc1 | inactive |
| COc1ccc(-c2nnn(CC(=O)N(C3CCCCC3)C(C)C(=O)NC3CCCC3)n2)cc1OC (stereo not drawn) | inactive |
